# Screening results: PubChem, The Scripps Research Institute Molecular Screening Center
# MITF primary: inhibitors of human MITF; AID 1259374; O75030; AlphaScreen MITF homodimerization, bead proximity signal; 650,000 compounds, 0.91% hits; inhibition, % at 2.6 µM; in the data active means inhibition above about 50%;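 further: 0% = vehicle wells with protein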
# FBW7 act: activators of human E3 ligase FBW7; Q969H0; AlphaScreen FBW7–phospho-cyclin E peptide binding, activator screen; normalized activity (activation), % at 26.1 µM; 650,000 compounds, 0.13% hits; in the data active means normalized activity above about 1.9%;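 further: purified mutant Fbw7 with reduced substrate affinity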
# TEAD-YAP block: TEAD-YAP interaction inhibition. HEK-TIYL cells, TEAD-Gal4/YAP UAS-luciferase luminescence. AID 1259422. 640,000 compounds, 1.4% hits. inhibition, % at 9.12 µM; in the data active means inhibition above about 32%;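 further: 0% = median of test compound wells and 100% = reference inhibitor wells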
# GPR151 ag: activators of human GPR151; AID 1508602; PathHunter beta-arrestin GPR151 cells, luminescence; activation, % at 11.2 µM; 650,000 compounds, 1% hits; Q8TDV0; in the data active means activation above about 4.9%;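 further: 0% = median of compound wells and 100% = cells with positive control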
# * marks the source's active call; other numbers are inactive results. Hits are enriched below; roughly 3.4% of the tested compounds scored in any of these assays.
SMILES,MITF primary,FBW7 act,TEAD-YAP block,GPR151 ag
CCOC(=O)c1c(NC(=O)c2ccc(Cl)c([N+](=O)[O-])c2)sc(C(=O)Nc2ccccc2OC)c1C,-1.6,-0.1,0.3,0.0
c1cc(Cn2cncn2)cc(Nc2nccc(-c3cncc(N4CCOCC4)c3)n2)c1,14.3,0.8,92.2*,0.3
Cc1nc2ccccc2c(=O)n1CC(=O)N1CCOCC1,10.4,0.7,6.4,-1.5
CCCCCC(=O)N1c2ccccc2NC2=C(C(=O)CC(c3ccc(N(CC)CC)cc3)C2)C1c1ccco1 (configuration not stated),21.8,0.1,46.6*,-0.3
O=C(c1ccco1)N1CCN(c2ncc(-c3ccccc3CO)n3ccnc23)CC1,-3.8,6.7*,-1.5,-3.9
CC(=O)N[C@@H](Cc1cccc(C)c1)c1nc2ncc(-c3ccncc3)cc2[nH]1,-3.8,-0.2,46.0*,-0.8
